Bioassay records from PubChem BioAssay.
Cycloheximide cs: affects cycloheximide protein synthesis inhibition readout, counter-screen | AID 2314 | actives 12% (n = 300,000) | cell reporter, cycloheximide protein synthesis inhibition counterscreen | max response, %; in the data active = max response mostly above about 13%, no sharp cut-off; inactive = mostly below about 14%; note: read at 38.3 µM for the half of the compounds with a filed dose; 0% is about no effect
Shiga toxin inh: blocks Shiga toxin action in Vero cells; Vero cells, Shiga toxin protein synthesis inhibition reporter; inhibition, % at 38.7 µM; actives 9.2% (n = 290,000); in the data active = inhibition mostly above about 28%, no sharp cut-off; inactive = mostly below about 43%; note: 0% is about no effect
Pf growth 96h: P. falciparum growth inhibition at 96 hour, primary screen for plastid delayed-death inhibitors; P. falciparum luciferase reporter growth, 96 h; Potency, µM (series often up to 28.7 µM), for the others: at the highest dose activity change, negative = inhibition, hits mostly inhibitors; actives 6.9% (n = 320,000); active = well fitted inhibition curve with a large enough effect; inconclusive = small, poorly fitted or top-dose-only effect, or another doubt; inactive = no such curve, though single readings can be large or run the other way; note: potency is the fitted concentration of half-maximal effect; % is set by controls: 0 for no effect and ±100 for the full control effect
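P. falciparum expressing integrated firefly luciferase, in erythrocytes at 2% hematocrit, 0.05% parasitemia, incubated with compounds 96 h at 37 C, 5% CO2. Growth inhibition read as loss of luminescence; two-generation exposure targets delayed-death apicoplast inhibitors.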
NS1 function inh: blocks influenza NS1 protein function; actives 0.4% (n = 270,000); AID 2326; Potency, µM (highest dose often 46.1 µM), for inactives: at the highest dose activity, positive = more growth; note: potency is the fitted concentration of half-maximal effect; actives are rising curves; nearly all actives have a fitted effect of over 50% in size
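Read-out: OD600 growth recovery of NS1-expressing budding yeast. Cells grown overnight at 30C in -URA glucose medium, washed, resuspended and diluted 1:100 in 2% galactose assay medium, pH 6.0. Same strain lacking NS1 served as positive control.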
Pf growth 48h: inhibits P. falciparum growth in the first generation, 48 h. P. falciparum luciferase growth in erythrocytes, 48 h. Potency, µM (titrated, usually from 28.7 µM), for inactives: at the highest dose activity change, negative = inhibition, actives largely listed as inhibitors. actives 5.9% (n = 310,000). AID 504832; active = well fitted inhibition curve with a large enough effect; inconclusive = small, poorly fitted or top-dose-only effect, or another doubt; inactive = no such curve, though single readings can be large or run the other way; note: potency is the fitted concentration of half-maximal effect; % is set by controls: 0 for no effect and ±100 for the full control effect
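Read-out is firefly luciferase luminescence from an integrated reporter in P. falciparum, so falling signal marks reduced parasite growth. Infected erythrocytes were at 2% hematocrit and 0.1% parasitemia (final) in Albumax-supplemented RPMI 1640.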
SARS PLpro yeast: SARS-CoV PLP inhibition in yeast. S. cerevisiae expressing SARS-CoV PLpro, growth rescue. Potency, µM (titrated, usually from 32.9 µM), inactives show top-dose activity, positive = growth rescue, usual class: activators. actives 0.19% (n = 330,000); note: potency is the fitted concentration of half-maximal effect; 0% is about no effect; nearly all actives have a fitted effect of over 55% in size
Numbers without * were called inactive; ? = inconclusive; . = not tested or not shown; [ ] = remark or other dose. The list is not random: actives were taken first. Their share in the collection is about 21%. Unless noted, calls come from the whole dose curve.

SMILES	Cycloheximide cs	Shiga toxin inh	Pf growth 96h	NS1 function inh	Pf growth 48h	SARS PLpro yeast
CC1CCN(Cc2nnnn2CCCC(=O)N(C)C(C)c2ccccn2)CC1 (configuration not stated)	11.6	13.6	-11.6%	8.5%	3.1%	3.4%
Cc1ccc(C(=S)NCS(=O)(=O)c2ccc(C)cc2)cc1	19.1*	74.8	32.9%	-11.3%	30.4%	4.0%
Cc1cc(N2CCN(C)CC2)nc2ccc(NC(=O)c3cccnc3Cl)cc12	-0.3	-18.1	87.7%	2.6%	.	-3.2%
Cc1ccc(C2CCN(C(=S)NC3CCCCC3)C2)cc1 (configuration not stated)	19.8*	70.2*	?	.	-2.1%	-0.9%
Cc1cc(C)nc(/N=C(\N)N2CCCCCC2)n1	-2.6	14.8	?	7.5%	-4.1%	-1.4%
CN(CCC#N)C(=O)CC(Cc1ccccc1)C1CCOC(C)(C)C1 (configuration not stated)	-1.2	10.6	-1.4%	1.5%	1.2%	0.2%
COc1ccccc1OCCCC(=O)Nc1nccs1	51.7*	89.3*	69.6%	-4.5%	46.5%	-0.8%
COC(=O)C(C(C)C)N1CC(=O)c2ccccc2S1(=O)=O (configuration not stated)	-1.6	-3.3	.	.	.	.
CC(C)(C)NC(=S)Nc1ccc(Nc2ccccc2)cc1	19.1*	46.4*	.	-13.5%	?	-25.8%
C=CCN1C(=O)c2ccc(C(=O)NCCc3ccc(OC)c(OC)c3)cc2C1=O	-0.7	-8.3	?	-3.6%	-20.0%	-5.0%
CN(C)c1nccc(N(Cc2ccccc2)Cc2ccccc2)c1C#N	35.9*	94.4*	74.7%	-33.8%	?	-39.3%
Cc1nnc(NC(=O)CSc2nnc(CC(=O)Nc3ccccc3C)n2C)s1	-5.9	-3.3	-3.8%	5.1%	-8.1%	-6.9%
COCCCNC(=S)N/N=C/c1ccc(OC)c(Br)c1	10.9	-8.0	?	-6.5%	7.1%	6.4%
Cc1nn2c(NCCCN3CCOCC3)c3c(nc2c1-c1ccccc1)CCC3	-1.9	-6.6	-28.3%	-5.4%	?	-3.3%
O=C(Nc1ccc(N2CCCCCC2)cc1)c1ccccc1Cl	33.8*	52.6*	?	-2.9%	52.0%	-2.6%
Cc1ccnc(NC2CCCCC2)c1	30.6*	108.9*	-9.2%	.	0.0%	1.5%
CCN1CCN(c2cc(C)c3cc(NC(=S)N4CC(C)CC(C)C4)ccc3n2)CC1 (configuration not stated)	8.3	22.0	?	-2.1%	?	-2.6%
CCCC(=O)Nc1ccc(-c2cnc(-c3ccc(NC(=O)CCC)cc3)nc2)cc1	1.0	-4.6	29.0%	8.9%	25.4%	?
COc1ccc(N2C(=O)c3ccccc3NC23CCC(C)CC3)cc1 (configuration not stated)	32.1*	54.2	.	4.9%	108.3%	6.7%
Nc1c(C(=O)N/N=C/c2ccc(Cl)cc2)cnn1-c1ccccc1	16.8	36.8	9.8%	12.5%	13.2%	0.3%
O=C(NNC(=O)c1ccccc1C(=O)O)c1ccc(S(=O)(=O)N2CCCCC2)cc1	-3.4	-5.9	?	8.8%	2.6%	8.5%
CCn1c(=O)cc(SCC(=O)Nc2ccc(C)cn2)c2ccccc21	13.8	11.0	?	.	7.4%	0.4%
CC(C)Oc1cc(-n2c(=S)[nH]c3ccccc3c2=O)c(Cl)cc1Cl	-2.6	-9.8	4.65µM*	-29.1%	5.86µM*	-7.5%
CN(C)C(CNC1CC(C)(C)NC(C)(C)C1)c1cccc(F)c1 (configuration not stated)	-2.4	-9.7	0.9%	1.6%	?	1.4%
Cc1cc([N+](=O)[O-])ccc1NC(=O)CSc1nncn1-c1ccccn1	-4.1	9.4	-9.9%	14.4%	9.1%	2.3%
SMILES	Cycloheximide cs	Shiga toxin inh	Pf growth 96h	NS1 function inh	Pf growth 48h	SARS PLpro yeast
O=C(O)CCc1ccc(-c2ccccc2)n1-c1cccc(C(=O)O)c1	131.1*	173.6*	7.5%	?	-0.1%	-1.2%
COc1ccc(N(CC(=O)NC2CCCCC2)C(=O)CCC(=O)Nc2nc(C)cs2)cc1	-0.4	14.8	?	-18.8%	?	0.7%
O=C(CSCc1ccccn1)Nc1ccccc1	22.4*	37.8*	.	-3.0%	74.4%	4.0%
CN1CCN(S(=O)(=O)c2cccc(C(=O)Nc3cc(C(F)(F)F)ccc3N3CCCC3)c2)CC1	.	.	?	.	-16.2%	-1.9%
CCOC(=O)C1CCCN(C(=O)c2ccc3oc(CCc4ccccc4)nc3c2)C1 (configuration not stated)	39.4*	38.1	?	-15.2%	8.0%	-0.8%
CC1=NNC(=O)/C1=C\c1cn(-c2ccccc2)nc1-c1cccs1	-8.6	-14.7	8.28µM*	7.5%	?	-66.5%
CCN(CC)c1ccc(NC(=O)c2ccc3c(c2)OCO3)c(C)c1	16.9*	13.3	130.8%	-7.1%	4.5%	8.1%
Cc1sc(N)nc1-c1ccc(Oc2ccccc2)cc1	19.3*	78.0	?	-135.4%	62.7%	-20.7%
Cc1nnc(SCC(=O)Nc2cccnc2Cl)s1	.	.	14.9%	.	10.2%	-0.8%
COc1ccc(Cc2nc(-c3cccc(C)c3)no2)cc1	52.1*	111.6*	14.7µM*	0.5%	.	?
CCc1cc2c(-c3ccccc3)cc(=O)oc2cc1OC(C)C(=O)NCC1CCC(C(=O)O)CC1 (configuration not stated)	-0.8	16.7	9.28µM*	8.5%	?	3.1%
Cc1nc2c(cc1N)nc(C)n2Cc1ccccc1	1.8	-4.2	2.62µM*	0.4%	-2.1%	-3.9%
COc1cc(OC)cc(C(=O)Nc2cc(C)on2)c1	-2.6	15.2	142.7%	5.4%	3.8%	-14.0%
CCn1c(/C=C\c2ccccc2C)nc2ccccc2c1=O	23.4*	81.7*	27.3%	-5.2%	?	1.2%
CCc1ccc(NC(=O)c2ccc3nc(N)sc3c2)cc1	62.1*	68.1*	.	-0.9%	32.3%	-25.2%
COC(=O)c1c(C)[nH]c(C(=O)/C=C/c2ccc(C)cc2)c1C	1.5	24.9	190.5%	2.2%	?	-0.6%
Cc1ccc(NC(=O)c2cc3ccccc3o2)nc1	.	.	327.2%	.	-20.7%	-13.8%
COc1ccc2nc(NC(=O)CN3CCN(C)CC3)sc2c1	45.7*	151.6*	102.2%	-55.0%	104.4%	-2.2%
CCC(CC)C(=O)Nc1c(C(=O)N2CCN(c3ccccc3)CC2)oc2ccccc12	-3.1	2.4	-9.2%	-22.2%	10.4µM*	-9.3%
COc1ccc(NC(=O)N2CCOCC2)cc1	-1.2	.	?	-1.6%	8.3%	2.3%
C=CCSc1nc2ccccc2c(=O)n1Cc1ccccc1	8.9	1.1	84.5%	.	11.7µM*	-5.8%
